A short description of test [1]: Nuclear factor erythroid 2-related factor 2/antioxidant responsive element (Nrf2/ARE) small molecule agonists: qHTS cell viability counter screen in human keratinocytes (AID 1919968; active = well fitted curve in the direction sought with a large enough effect in the repeat runs; an effect the other way counts as inactive or inconclusive; also: nearly all actives have a fitted effect of over 55% in size; also: potency is read from the fitted curve at half-maximal effect). In short, it runs like this: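 In human HaCaT keratinocytes stably expressing an ARE-driven luciferase, compound exposure lasted 23 h at 37 C under 5% CO2. Viable cells are quantified with a protease-based fluorogenic reagent (CellTiter-Fluor) read 1 h after addition.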

The nature of test [2]: Nuclear factor erythroid 2-related factor 2/antioxidant responsive element (Nrf2/ARE) small molecule agonists: luciferase reporter gene qHTS assay in human keratinocytes (AID 1919969). Also: nearly all actives have a fitted effect of over 35% in size. Also: potency is read from the fitted curve at half-maximal effect.
For test [3], the target named is Gonadotropin-releasing hormone receptor (Homo sapiens) (UniProt P30968). Description: Human gonadotropin-releasing hormone receptor (GnRHR) small molecule agonists, calcium flux assay in GnRHR-HEK293 cells (AID 1920063). Also: nearly all actives have a fitted effect of over 35% in size. The method in brief:
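Intracellular calcium rise is the read-out: engineered human GnRHR HEK293 cells, dye-loaded, are exposed to DMSO-dissolved compounds and fluorescence at Ex/Em 480/540 is tracked for 3 min.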
Background: Calcium assays in cells follow changes in intracellular calcium, usually with a dye or a luminescent sensor.

Test [4] deals with KiSS-1 receptor (Homo sapiens) (UniProt Q969F8). The experiment in a line: Human kisspeptin (KISS1R) small molecule agonists, calcium flux assay in KISS1R-HEK293 cells (AID 1920064; active = well fitted curve in the direction sought with a large enough effect in the repeat runs; an effect the other way counts as inactive or inconclusive). In short, it runs like this: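 Concentration-response testing used 15 concentrations in triplicate on human KISS1R-expressing HEK293 cells. Calcium-dependent fluorescence (Ex/Em 480/540) was followed kinetically for 3 min after compound transfer.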
Chain of KiSS-1 receptor (Homo sapiens) (Q969F8 whole entry, looked up): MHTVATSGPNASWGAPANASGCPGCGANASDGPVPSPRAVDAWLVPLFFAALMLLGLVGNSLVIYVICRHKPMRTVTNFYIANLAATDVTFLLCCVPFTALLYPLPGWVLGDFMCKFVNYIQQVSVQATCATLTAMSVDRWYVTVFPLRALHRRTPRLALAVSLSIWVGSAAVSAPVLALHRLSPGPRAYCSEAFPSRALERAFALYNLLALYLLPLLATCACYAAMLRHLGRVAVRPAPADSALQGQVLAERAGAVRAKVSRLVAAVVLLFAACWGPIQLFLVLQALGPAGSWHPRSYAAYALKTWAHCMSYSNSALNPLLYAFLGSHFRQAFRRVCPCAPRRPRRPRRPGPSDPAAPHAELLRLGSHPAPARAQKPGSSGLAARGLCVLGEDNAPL

Test [5] is described as follows: p53 small molecule agonists, cell-based qHTS assay with rat liver microsomes (AID 1963578). The method in brief:
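p53RE-bla cells, 4,000/well, pre-incubated 5 h, then given compounds plus rat liver microsomes (0.5 mg/mL final) and NADPH (0.5 mg/mL final). Incubation 16 h at 37 C; beta-lactamase reporter read by LiveBLAzer fluorescence after 2 h at room temperature.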
On the technique in general: Quantitative high-throughput screening tests each substance at several concentrations.

Test [6] can be described thus: p53 small molecule agonists, cell-based qHTS assay with human liver microsomes: qHTS cell viability counter screen (AID 1963579). Also: nearly all actives have a fitted effect of over 45% in size. Also: potency is read from the fitted curve at half-maximal effect. The method in brief:
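p53RE-bla cells, 4,000/well, dosed 5 hours after plating, with human liver microsomes (0.5 mg/mL final) plus NADPH (0.5 mg/mL final), 16 hours at 37 C. Viability read as CellTiter-Glo luminescence after 30 min at room temperature.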

Test [7] in a line: p53 small molecule agonists, cell-based qHTS assay with rat liver microsomes: qHTS cell viability counter screen (AID 1963580). Also: nearly all actives have a fitted effect of over 45% in size. Also: potency is read from the fitted curve at half-maximal effect. The method in brief:
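Cytotoxicity counter screen: intracellular ATP measured by CellTiter-Glo luminescence in the same wells as the beta-lactamase reporter read, on HCT-116 p53RE-bla cells exposed 16 h at 37 C to compounds with rat liver microsomes and NADPH, each 0.5 mg/mL final.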

Test [8] can be described thus: p53 small molecule agonists, cell-based qHTS assay: qHTS cell viability counter screen (AID 1963581). Also: nearly all actives have a fitted effect of over 45% in size. Also: potency is read from the fitted curve at half-maximal effect. In short, it runs like this: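 Luminescence from CellTiter-Glo, reflecting ATP content, serves as the cytotoxicity measure; it is taken after the 2 h reporter substrate step in HCT-116 p53RE-bla cells dosed for 16 h at 37 C.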
The target of test [9] is 5-hydroxytryptamine receptor 2A (Homo sapiens) (UniProt P28223). The experiment in a line: 5-hydroxytryptamine receptor 2A (HTR2A) small molecule antagonists, cell-based qHTS assay (AID 1963586). Also: nearly all actives have a fitted effect of over 45% in size. Also: potency is read from the fitted curve at half-maximal effect. The method in brief:
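CHO cells stably expressing human HTR2A were plated for 18 h at 37 C, then loaded with calcium dye for 1 h. Compounds were preincubated 5 min at room temperature before DOI (4 nM solution) was added. Kinetic fluorescence was read for 3 min.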

The target is the same in test [10]. Description: 5-hydroxytryptamine receptor 2A (HTR2A) small molecule agonists, cell-based qHTS assay (AID 1963587). Also: nearly all actives have a fitted effect of over 30% in size. Also: potency is read from the fitted curve at half-maximal effect. The method in brief:
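CHO cells stably expressing human HTR2A, plated 18 h, loaded with calcium dye 1 h at 37 C. Agonist mode: compounds added and intracellular calcium fluorescence recorded kinetically for 2 min at 1 sec intervals.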

Test [11] deals with Muscarinic acetylcholine receptor M1 (Homo sapiens) (UniProt P11229). The experiment in a line: Cholinergic receptor muscarinic 1 (CHRM1) small molecule antagonists, cell-based qHTS assay (AID 1963588). Also: nearly all actives have a fitted effect of over 40% in size. The method in brief:
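Compounds were tested at 15 concentrations in three independent runs. Dye-loaded CHRM1-CHO cells were exposed 5 min at room temperature before stimulation by acetylcholine added at 50nM. Intracellular calcium was read kinetically on FDSS for 3 min.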

For test [12] the target is unchanged. Description: Cholinergic receptor muscarinic 1 (CHRM1) small molecule agonists, cell-based qHTS assay (AID 1963589). Also: nearly all actives have a fitted effect of over 35% in size. Also: potency is read from the fitted curve at half-maximal effect. The method in brief: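 Fluorescent calcium dye reports M1 activation in stably transfected CHO cells. Compounds, 15 concentrations, added after 1 h dye loading at 37 C; kinetic reading at 1 sec intervals.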
Test [13] has as its target Beta-2 adrenergic receptor (Homo sapiens) (UniProt P07550). Description: Adrenergic beta2 receptor (ADRB2) small molecule antagonists, cell-based qHTS assay (AID 1963592). Also: series mostly up to about 92 µM; nearly all actives have a fitted effect of over 50% in size. In short, it runs like this: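 Assay format: CHO-ADRB2 cells, 18-20hr seeding at 37C/5% CO2, then compound plus 1nM isoproterenol agonist mix for 0.5hr RT. Homogeneous time-resolved fluorescence cAMP detection after 1hr, expressed as 665/615 nm ratio.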

Test [14] has as its target D(2) dopamine receptor (Homo sapiens) (UniProt P14416). Description: Dopamine D2 receptor (DRD2) small molecule agonists, cell-based qHTS assay (AID 1963594). Also: nearly all actives have a fitted effect of over 35% in size. Also: potency is read from the fitted curve at half-maximal effect. In short, it runs like this: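 HEK293 cells stably expressing human DRD2, pre-treated with PDE inhibitor Ro20-1724 (0.1 mM final) and compound 10 min at room temperature, then stimulated with NKH477 (200nM […]) for 30 min. cAMP read by HTRF (665/620 nm).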

Test [15] has the same target. The experiment in a line: Dopamine D2 receptor (DRD2) small molecule antagonists, cell-based qHTS assay (AID 1963595; active = well fitted inhibition curve with a large enough effect in the signal ratio in the repeat runs, with a control signal flat; the % refers to the signal ratio). In short, it runs like this: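 Antagonist mode in DRD2-HEK293 cells: after compound addition with 0.1 mM Ro20-1724, cells received quinpirole (12 nM) and NKH477 (200 nM) for 30 min at room temperature; HTRF cAMP read after 1 h detection.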
Test [16] can be described thus: G protein-coupled receptor (GPCR) small molecule agonists, calcium flux assay: HEK293 wild type cell line counter screen (AID 1920065). The method in brief:
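Fluorescence intensity signals activation. After overnight (18 h) culture and a 1 h calcium dye load at 37 C, compounds are added by pin tool and the plate read at 480/540 nm for 3 min in 1 s steps.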

Test [17] can be described thus: cAMP Responsive Elements (CRE) small molecule antagonists, cell-based qHTS assay (AID 1963591; active = well fitted inhibition curve with a large enough effect in the signal ratio in the repeat runs, not every such curve was filed as active; the % refers to the signal ratio). In short, it runs like this: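 Stimulation used NKH477 at a final 0.25 uM for 3 h in compound-treated CRE-bla HEK293T cells, seeded 18 h beforehand. Reporter activity was measured with LiveBLAzer B/G FRET substrate after 2 h at room temperature.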
The nature of test [18]: cAMP Responsive Elements (CRE) small molecule agonists, cell-based qHTS assay (AID 1963590). In short, it runs like this: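 Compound exposure lasted 3 h at 37 C/5% CO2 in CRE-bla HEK 293T cells grown in assay medium with 10% dialyzed FBS and 25 mM HEPES. Reporter signal came from LiveBLAzer B/G FRET substrate, 2 h, room temperature.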
Test [19] deals with Beta-2 adrenergic receptor (Homo sapiens) (UniProt P07550). The experiment in a line: Adrenergic beta2 receptor (ADRB2) small molecule agonists, cell-based qHTS assay (AID 1963593).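 Also: CHO cells stably overexpressing human ADRB2.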 In short, it runs like this: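 CHO cells stably over-expressing ADRB2 were plated overnight at 37C, then dosed with compounds plus a stimulation mix containing 100uM IBMX and 25uM Ro-20-1724 for 0.5hr at room temperature. cAMP was measured by HTRF competition, 1hr.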
Chain of Beta-2 adrenergic receptor (Homo sapiens) (P07550 whole entry, looked up): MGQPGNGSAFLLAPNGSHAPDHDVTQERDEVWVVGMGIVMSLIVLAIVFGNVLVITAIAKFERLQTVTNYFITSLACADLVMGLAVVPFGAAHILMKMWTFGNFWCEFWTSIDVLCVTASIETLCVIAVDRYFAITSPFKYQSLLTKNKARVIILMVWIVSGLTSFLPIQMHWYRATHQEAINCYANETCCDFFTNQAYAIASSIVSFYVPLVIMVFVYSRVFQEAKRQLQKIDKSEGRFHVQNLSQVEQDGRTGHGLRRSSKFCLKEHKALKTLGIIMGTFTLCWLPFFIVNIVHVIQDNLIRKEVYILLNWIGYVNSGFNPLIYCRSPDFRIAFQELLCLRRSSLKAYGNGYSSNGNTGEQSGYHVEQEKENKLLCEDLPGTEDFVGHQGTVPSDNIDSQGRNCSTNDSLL

Test [20] is described as follows: p53 small molecule agonists, cell-based qHTS assay (AID 1963582; active = well fitted activation curve with a large enough effect in the signal ratio in the repeat runs, not every such curve was filed as active; the % refers to the signal ratio). In short, it runs like this:
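After plating, p53RE-bla cells sat 5 h in the incubator; compounds or DMSO vehicle were pinned in; a 16 h incubation at 37 C followed; FRET substrate was added and, 2 h later at RT, fluorescence was measured.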

Where “and” joins values, the source holds several entries; their conditions need not be identical. Identical values can stand only once. Results filed as inconclusive are left out. A structure can be active in one record and inactive in another. Calls of active or inactive are those of the source. Unless noted, calls follow the shape of the full dose curve.

Chain of Gonadotropin-releasing hormone receptor (Homo sapiens) (P30968 whole entry, looked up): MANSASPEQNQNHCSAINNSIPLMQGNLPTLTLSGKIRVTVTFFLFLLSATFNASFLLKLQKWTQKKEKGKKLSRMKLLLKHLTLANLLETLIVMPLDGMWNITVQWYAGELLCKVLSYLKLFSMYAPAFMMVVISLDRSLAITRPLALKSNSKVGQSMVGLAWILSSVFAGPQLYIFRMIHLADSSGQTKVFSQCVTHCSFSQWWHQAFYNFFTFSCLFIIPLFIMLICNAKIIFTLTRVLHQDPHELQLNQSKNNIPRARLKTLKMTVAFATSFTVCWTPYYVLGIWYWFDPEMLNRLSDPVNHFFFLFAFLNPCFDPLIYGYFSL
Chain of 5-hydroxytryptamine receptor 2A (Homo sapiens) (P28223 whole entry, looked up): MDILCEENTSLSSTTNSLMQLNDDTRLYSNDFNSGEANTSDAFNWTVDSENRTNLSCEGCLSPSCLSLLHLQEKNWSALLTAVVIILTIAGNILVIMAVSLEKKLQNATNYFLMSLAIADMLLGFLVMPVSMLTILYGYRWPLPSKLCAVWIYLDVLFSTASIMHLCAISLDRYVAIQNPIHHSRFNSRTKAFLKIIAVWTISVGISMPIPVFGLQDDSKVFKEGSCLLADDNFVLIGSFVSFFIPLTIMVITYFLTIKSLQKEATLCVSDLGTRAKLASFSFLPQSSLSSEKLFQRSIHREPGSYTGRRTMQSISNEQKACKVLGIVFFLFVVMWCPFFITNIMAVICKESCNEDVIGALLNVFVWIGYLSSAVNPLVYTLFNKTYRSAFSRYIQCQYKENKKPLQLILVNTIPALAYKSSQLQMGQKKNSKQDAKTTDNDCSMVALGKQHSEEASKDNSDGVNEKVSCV
Chain of D(2) dopamine receptor (Homo sapiens) (P14416 whole entry, looked up): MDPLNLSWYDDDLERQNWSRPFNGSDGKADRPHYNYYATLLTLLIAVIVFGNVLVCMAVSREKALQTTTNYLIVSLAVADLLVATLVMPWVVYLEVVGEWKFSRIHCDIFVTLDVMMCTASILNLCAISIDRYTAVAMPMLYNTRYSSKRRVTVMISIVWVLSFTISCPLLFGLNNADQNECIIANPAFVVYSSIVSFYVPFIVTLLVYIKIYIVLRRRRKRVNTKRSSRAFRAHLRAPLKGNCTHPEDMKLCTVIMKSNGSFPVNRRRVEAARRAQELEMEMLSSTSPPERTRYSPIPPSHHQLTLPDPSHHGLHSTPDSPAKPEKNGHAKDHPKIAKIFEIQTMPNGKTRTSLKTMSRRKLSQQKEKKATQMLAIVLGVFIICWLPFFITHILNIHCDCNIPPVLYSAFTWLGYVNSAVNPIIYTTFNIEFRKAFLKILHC
Chain of Muscarinic acetylcholine receptor M1 (Homo sapiens) (P11229 whole entry, looked up): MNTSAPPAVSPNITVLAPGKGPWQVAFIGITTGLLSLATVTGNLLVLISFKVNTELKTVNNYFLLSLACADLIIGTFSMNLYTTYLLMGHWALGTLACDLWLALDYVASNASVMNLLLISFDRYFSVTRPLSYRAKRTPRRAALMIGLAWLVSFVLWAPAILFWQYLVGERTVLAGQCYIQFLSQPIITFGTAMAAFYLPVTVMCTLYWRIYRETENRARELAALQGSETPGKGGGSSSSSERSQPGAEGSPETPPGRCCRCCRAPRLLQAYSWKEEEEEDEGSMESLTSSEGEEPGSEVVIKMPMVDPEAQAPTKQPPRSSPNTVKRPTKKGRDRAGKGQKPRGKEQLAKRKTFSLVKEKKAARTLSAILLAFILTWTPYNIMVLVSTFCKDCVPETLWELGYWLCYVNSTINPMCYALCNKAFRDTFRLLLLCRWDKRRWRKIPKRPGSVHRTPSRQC

With `CCCCCCCCn1sccc1=O`, the Potency was 1.22 µM (active) and 1.43 µM (active) in test [1]; 612 nM (active) and 641 nM (active) in test [2]; 40.9 µM (active) and inactive in test [6]; 4.09 µM (active) and 1.35 µM (active) in test [7]; 40.9 µM (active) and 38.1 µM (active) in [8]; “inactive and 1.11 µM (active)” in [9]. Further, the Potency entry in test [10] is “inactive and 25.7 µM (active)”; in test [14], 42.8 µM (active). Also, the Potency result in [3], in test [4], in test [5], in test [11], in [12] and in test [13] was “inactive” each time. The Potency result in test [15] was “inactive”.
For the compound `CC(C)c1ccc(OP(=O)(Oc2ccc(C(C)C)cc2)Oc2ccc(C(C)C)cc2)cc1`, the Potency entry in test [1], in test [3], in [4], in [16], in test [7] and in [8] was “inactive” throughout. The Potency entry in [10], in [11], in [17], in test [13], in test [14] and in test [15] was “inactive” throughout. Further, the Potency in [2] was 61.6 µM (active) and inactive and 30.6 µM (active).
For the compound `Clc1ccccc1Cl`, the Potency result in test [1], in [2], in test [3], in test [4], in test [16] and in [7] was “inactive” each time. Besides, the Potency entry in test [10], in test [11], in [12], in [18], in test [13] and in test [19] was “inactive” throughout. The Potency entry in [14] and in test [15] was “inactive” in each case.
Turning to `CCCC[n+]1ccccc1C`, the Potency entry in test [1], in test [2], in test [3], in test [4], in test [16] and in test [6] was “inactive” in each case. Also, the Potency result in [8], in test [9], in test [10], in [11], in test [18] and in [17] was “inactive” each time. Also, the Potency entry in test [13], in [19], in test [14] and in [15] was “inactive” in each case.
On to `COc1cc(OC)nc(NC(=O)NS(=O)(=O)c2ncccc2C(=O)N(C)C)n1`, for which the Potency result in test [1], in [2], in test [3], in test [4], in test [5] and in [6] was “inactive” throughout. Besides, the Potency result in test [7], in [8], in test [20], in test [9], in test [10] and in [11] was “inactive” in each case. The Potency entry in test [12], in test [18], in [17], in test [13], in test [19] and in [14] was “inactive” throughout. Besides, the Potency entry in test [15] was “inactive”.
Take `CC(=O)CCC(C)=O`: the Potency entry in test [1], in test [2], in test [3], in test [4], in test [5] and in [6] was “inactive” in each case. The Potency entry in test [7], in test [8], in test [20], in test [10], in [11] and in test [12] was “inactive” in each case. Moreover, the Potency result in [18], in test [17] and in test [15] was “inactive” in each case.
In the case of `CC(=O)C(C)(C)C`, the Potency entry in test [1], in test [2], in [3], in test [4], in test [5] and in [6] was “inactive” in each case. The Potency result in [7], in test [8], in test [20], in test [9], in [10] and in test [11] was “inactive” throughout. The Potency result in test [12], in test [18], in test [17], in test [13], in test [19] and in test [14] was “inactive” in each case. Also, the Potency result in test [15] was “inactive”.
As to `CCC[N+]1(C)CCCC1`, the Potency result in test [1], in test [2], in [3], in test [4], in test [16] and in test [6] was “inactive” in each case. Further, the Potency entry in test [8], in test [9], in [10], in [11], in test [18] and in test [17] was “inactive” each time. The Potency entry in [13], in test [14] and in test [15] was “inactive” throughout. For the same compound, in test [12], the Potency entry was “inactive and 24.3 µM (active) and 21.9 µM (active)”.

The values above are taken from PubChem BioAssay (Tox21).
